# According to PubChem BioAssay AID1159580 (chemical genetic matrix, 2015):
# Screen size: about 5,500 compounds; about 2,000 (36%) were called active. Roughly 18% stayed inconclusive and do not appear here. This is one part of the list. Unmarked numbers belong to inactive results. Rule as the data show it: active = normalized growth mostly below about 0.91 (no sharp cut-off); inconclusive = no clear call, values can overlap the other calls; inactive = mostly above about 0.92.
# Test: chemical genetic growth profiling, strain panel (AID 1159580);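 also: tested at 20 µM; growth read once vehicle control cultures reached saturation at 30 °C; 1 = growth at the plate median or of vehicle wells; lower values mean less growth of the strain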
# Conditions: growth OD
structure (smiles),measurement,setting,value
CC(=O)Oc1c(Cl)c(C)c2c(c1Cl)OC(=O)c1c(C)c(Cl)c(OC(C)=O)c(Cl)c1O2,normalized growth,"S. cerevisiae deletion strains, locus YAL013W, strain DEP1, hits give low values",0.895 (active)
same,normalized growth,"S. cerevisiae deletion strains, locus YBR021W, strain FUR4, hits give low values",0.851 (active)
same,normalized growth,"S. cerevisiae deletion strains, locus YBR229C, strain ROT2, hits give low values",1.02
same,normalized growth,"S. cerevisiae deletion strains, locus YCL029C, strain bik1, hits give low values",0.853 (active)
same,normalized growth,"S. cerevisiae deletion strains, locus YDL035C, strain GPR1, hits give low values",0.86
same,normalized growth,"S. cerevisiae deletion strains, locus YDL074C, strain BRE1, hits give low values",0.79
same,normalized growth,"S. cerevisiae deletion strains, locus YDL101C, strain DUN1, hits give low values",0.946
same,normalized growth,"S. cerevisiae deletion strains, locus YDL185W, strain tfp1, hits give low values",1
same,normalized growth,"S. cerevisiae deletion strains, locus YDL192W, strain arf1, hits give low values",0.825 (active)
same,normalized growth,"S. cerevisiae deletion strains, locus YDR101C, strain arx1, hits give low values",0.883 (active)
same,normalized growth,"S. cerevisiae deletion strains, locus YDR162C, strain NBP2, hits give low values",0.799 (active)
same,normalized growth,"S. cerevisiae deletion strains, locus YDR318W, strain mcm21, hits give low values",0.946
same,normalized growth,"S. cerevisiae deletion strains, locus YDR388W, hits give low values",0.932
same,normalized growth,"S. cerevisiae deletion strains, locus YDR502C, strain sam2, hits give low values",0.878 (active)
same,normalized growth,"S. cerevisiae deletion strains, locus YEL061C, strain CIN8, hits give low values",1.02
same,normalized growth,"S. cerevisiae deletion strains, locus YER110C, hits give low values",0.992
same,normalized growth,"S. cerevisiae deletion strains, locus YER155C, strain BEM2, hits give low values",0.91 (active)
same,normalized growth,"S. cerevisiae deletion strains, locus YER167W, strain BCK2, hits give low values",0.985
same,normalized growth,"S. cerevisiae deletion strains, locus YGL078C, strain dbp3, hits give low values",0.856 (active)
same,normalized growth,"S. cerevisiae deletion strains, locus YGL086W, strain mad1, hits give low values",0.899 (active)
same,normalized growth,"S. cerevisiae deletion strains, locus YGL248W, strain PDE1, hits give low values",0.926
same,normalized growth,"S. cerevisiae deletion strains, locus YGR135W, strain pre9, hits give low values",0.912
same,normalized growth,"S. cerevisiae deletion strains, locus YGR229C, strain SMI1, hits give low values",0.65 (active)
same,normalized growth,"S. cerevisiae deletion strains, locus YGR252W, strain gcn5, hits give low values",0.693 (active)
same,normalized growth,"S. cerevisiae deletion strains, locus YHR030C, strain SLT2, hits give low values",0.922
same,normalized growth,"S. cerevisiae deletion strains, locus YHR079C, strain IRE1 (second series), hits give low values",1.01
same,normalized growth,"S. cerevisiae deletion strains, locus YHR094C, strain hxt1, hits give low values",1.01
same,normalized growth,"S. cerevisiae deletion strains, locus YHR129C, strain ARP1, hits give low values",0.925
same,normalized growth,"S. cerevisiae deletion strains, locus YHR200W, strain rpn10, hits give low values",0.966
same,normalized growth,"S. cerevisiae deletion strains, locus YIL066C, strain RNR3, hits give low values",0.965
same,normalized growth,"S. cerevisiae deletion strains, locus YIL073C, strain SPO22, hits give low values",1.03
same,normalized growth,"S. cerevisiae deletion strains, locus YIL125W, strain kgd1, hits give low values",1.02
same,normalized growth,"S. cerevisiae deletion strains, locus YIR030C, strain dcg1, hits give low values",0.934
same,normalized growth,"S. cerevisiae deletion strains, locus YJL095W, strain BCK1, hits give low values",0.802
same,normalized growth,"S. cerevisiae deletion strains, locus YJL134W, strain LCB3, hits give low values",1.04
same,normalized growth,"S. cerevisiae deletion strains, locus YJL168C, strain set2, hits give low values",1.01
same,normalized growth,"S. cerevisiae deletion strains, locus YJL187C, strain SWE1 (second series), hits give low values",0.913
same,normalized growth,"S. cerevisiae deletion strains, locus YJR043C, strain POL32, hits give low values",0.921
same,normalized growth,"S. cerevisiae deletion strains, locus YKL009W, strain mrt4, hits give low values",0.678 (active)
same,normalized growth,"S. cerevisiae deletion strains, locus YKL085W, strain MDH1 (second series), hits give low values",1.39 [resistant] (active)
same,normalized growth,"S. cerevisiae deletion strains, locus YKL085W, strain MDH1, hits give low values",1.39 [resistant] (active)
same,normalized growth,"S. cerevisiae deletion strains, locus YKR001C, strain vps1, hits give low values",0.682 (active)
same,normalized growth,"S. cerevisiae deletion strains, locus YLR039C, strain RIC1, hits give low values",0.715
same,normalized growth,"S. cerevisiae deletion strains, locus YLR058C, strain SHM2, hits give low values",0.967
same,normalized growth,"S. cerevisiae deletion strains, locus YLR102C, strain apc9, hits give low values",1.01
same,normalized growth,"S. cerevisiae deletion strains, locus YLR262C, strain YPT6, hits give low values",0.642
same,normalized growth,"S. cerevisiae deletion strains, locus YLR268W, strain sec22, hits give low values",0.847 (active)
same,normalized growth,"S. cerevisiae deletion strains, locus YLR330W, strain CHS5, hits give low values",0.922
same,normalized growth,"S. cerevisiae deletion strains, locus YLR342W, strain FKS1 (second series), hits give low values",0.828
same,normalized growth,"S. cerevisiae deletion strains, locus YLR371W, strain rom2, hits give low values",1.01
same,normalized growth,"S. cerevisiae deletion strains, locus YLR418C, strain cdc73, hits give low values",0.756 (active)
same,normalized growth,"S. cerevisiae deletion strains, locus YML016C, strain PPZ1, hits give low values",1.02
same,normalized growth,"S. cerevisiae deletion strains, locus YML032C, strain rad52, hits give low values",0.853 (active)
same,normalized growth,"S. cerevisiae deletion strains, locus YML124C, strain tub3, hits give low values",1.02
same,normalized growth,"S. cerevisiae deletion strains, locus YMR078C, strain ctf18, hits give low values",0.985
same,normalized growth,"S. cerevisiae deletion strains, locus YMR223W, strain ubp8, hits give low values",0.886 (active)
same,normalized growth,"S. cerevisiae deletion strains, locus YMR307W, strain GAS1, hits give low values",0.613
same,normalized growth,"S. cerevisiae deletion strains, locus YNL067W, strain RPL9B, hits give low values",0.846 (active)
same,normalized growth,"S. cerevisiae deletion strains, locus YNL153C, strain GIM3, hits give low values",0.858 (active)
same,normalized growth,"S. cerevisiae deletion strains, locus YNL233W, strain BNI4, hits give low values",0.934
same,normalized growth,"S. cerevisiae deletion strains, locus YNL250W, strain rad50, hits give low values",0.98
same,normalized growth,"S. cerevisiae deletion strains, locus YNL271C, strain bni1, hits give low values",0.993
same,normalized growth,"S. cerevisiae deletion strains, locus YNL298W, strain CLA4, hits give low values",0.866 (active)
same,normalized growth,"S. cerevisiae deletion strains, locus YNL307C, strain MCK1, hits give low values",0.771 (active)
same,normalized growth,"S. cerevisiae deletion strains, locus YNL322C, strain KRE1, hits give low values",1.02
same,normalized growth,"S. cerevisiae deletion strains, locus YNR052C, strain pop2, hits give low values",0.754 (active)
same,normalized growth,"S. cerevisiae deletion strains, locus YOL006C, strain TOP1, hits give low values",0.734
same,normalized growth,"S. cerevisiae deletion strains, locus YOL012C, strain htz1",1.44
same,normalized growth,"S. cerevisiae deletion strains, locus YOL147C, strain pex11, hits give low values",0.916 (active)
same,normalized growth,"S. cerevisiae deletion strains, locus YOR061W, strain CKA2, hits give low values",0.988
same,normalized growth,"S. cerevisiae deletion strains, locus YOR069W, strain VPS5, hits give low values",0.972
same,normalized growth,"S. cerevisiae deletion strains, locus YOR136W, strain idh2, hits give low values",0.976
same,normalized growth,"S. cerevisiae deletion strains, locus YOR144C, strain elg1, hits give low values",0.903 (active)
same,normalized growth,"S. cerevisiae deletion strains, locus YOR184W, strain ser1, hits give low values",0.652 (active)
same,normalized growth,"S. cerevisiae deletion strains, locus YOR316C, strain cot1, hits give low values",1.01
same,normalized growth,"S. cerevisiae deletion strains, locus YPR119W, strain clb2, hits give low values",1.01
same,normalized growth,"S. cerevisiae deletion strains, locus YPR141C, strain kar3, hits give low values",1.07
same,normalized growth,"S. cerevisiae deletion strains, locus YPR163C, strain tif3, hits give low values",0.736 (active)
same,normalized growth,"S. cerevisiae deletion strains, locus YPR167C, strain met16, hits give low values",0.942
same,normalized growth,"S. cerevisiae deletion strains, strain wtn01, hits give low values",0.856 (active)
same,normalized growth,"S. cerevisiae strains, strain wild type, hits give low values",0.977
